High-throughput results as filed in PubChem.
Calb FLC – affects C. albicans growth with fluconazole. growth inhibition, % (no concentration beside the values). C. albicans CaCi-2 (fluconazole-resistant clinical isolate) + fluconazole, Alamar Blue growth, 48 h. actives 0.57% (n = 300,000);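 active = growth inhibition above about 58% in most replicates, limit read from the data, passing the limit was not always enough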;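 note: all wells also contain fluconazole at 8 µg/ml as a sub-toxic cotreatment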
697 NFkB inh – lowers PMA/ionomycin-induced NF-kB signal in 697 B cells; 697 B-cell NF-kB luciferase reporter, 16 h; inhibition, % at 4 µM; actives 0.33% (n = 330,000); in the data active = inhibition above about 35%
Jurkat NFkB inh – inhibitors of the PMA/ionomycin-induced NF-kB reporter in Jurkat cells; PMA/ionomycin-induced NF-kB luciferase reporter, luminescence; inhibition, % at 4 µM; AID 435003; actives 0.53% (n = 330,000); in the data active = inhibition above about 50%
Beta apoptosis – beta cell apoptosis inhibition; protection from apoptosis, % (test concentration not listed); INS-1E cytokine-induced death, ATP luminescence, 48 h; percent of positive-control rescue, neutral wells zero; actives 0.8% (n = 300,000); AID 435005;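 active = Every replicate reaches about 75%, or at least half do and their mean reaches it too, limit read from the data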;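 note: higher means more ATP so stronger rescue from cytokine killing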
Shn3 3UTR inh – reduces Shn3 3'UTR luciferase signal in osteoblasts; Clone20 osteoblast Shn3 3'UTR firefly luciferase, 24 h; inhibition, % at 12.5 µM; actives 0.52% (n = 360,000); AID 588674;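 active = mean inhibition of at least 75% with every replicate also reaching 75%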
Each line names hits and unclear results; the compound was inactive in the other large screens. A selection: hits, their analogues and other compounds. The true share with any hit is near 2%.

Cc1cc2nc(C)n(CCCNC(=O)Nc3cccc4ccccc34)c2cc1C	Shn3 3UTR inh 87.4
Cc1cccc(Nc2nc(NCc3ccco3)c3ccccc3n2)c1	Beta apoptosis 91, Shn3 3UTR inh 88 (no result: 697 NFkB inh, Jurkat NFkB inh)
CCc1ccc(C(=O)NNc2ccc(F)cc2)cc1	Calb FLC 79.8
Cc1ccc(/C=N/NC(=O)c2c(-c3ccccc3)noc2C)c(O)c1	Calb FLC 112, Beta apoptosis 93
CCOC(=O)Cn1c(S(=O)(=O)Cc2ccccc2Cl)nc(-c2ccccc2)c1-c1ccccc1	Shn3 3UTR inh 88
COc1ccc(CNC(=O)CN2CCN(S(=O)(=O)c3ccccc3)CC2)cc1	none (no result: Calb FLC)
CN(CC(=O)Nc1cccc(F)c1)C(=O)c1ccc(COc2ccccc2)cc1	none
COc1ccccc1NCC(=O)N/N=C/c1c(O)ccc2ccccc12	Beta apoptosis 76.7
CC(C)CCOC(=O)C[N+](C)(C)CCOC1CC2CCC1(C)C2(C)C (configuration not stated)	Calb FLC 103
CC(C)(C)C(=O)N1CCN(c2ccc(NC(=O)c3ccc([N+](=O)[O-])o3)cc2)CC1	Shn3 3UTR inh 93
O=C(C[C@H]1C/C=C\CC[C@@H](Cc2ccc(F)cc2)C(=O)OC[C@H]2CCCN2C1=O)NCCO	none (no result: Calb FLC)
Cc1ccc(S(=O)(=O)N(C(=O)c2ccco2)c2cc3sc(=O)oc3c3ccccc23)cc1	none
O=[N+]([O-])c1ccc(/C=N/NC(=S)Nc2ccc(Cl)cc2Cl)s1	Calb FLC 107
COc1cccc(-c2cnc3c(NC(C)=O)cc(-c4ccsc4)cn23)c1	none (no result: Calb FLC, 697 NFkB inh, Jurkat NFkB inh, Beta apoptosis)
CC(C)(C)NC(=O)NC(=O)CN1CCCc2ccccc21	Calb FLC 114.2
COc1ccc(-c2noc(CCC(=O)N3CCN(c4ccccc4)CC3)n2)cc1	none (no result: Calb FLC, Jurkat NFkB inh, Beta apoptosis)
N#Cc1cccc(NC(=O)c2cc(C3CCCCN3C(=O)c3ccc4c(c3)CCO4)on2)c1 (configuration not stated)	none (no result: Calb FLC, 697 NFkB inh, Jurkat NFkB inh, Beta apoptosis)
CCOC(=O)c1sc(NC(=S)NC(=O)c2ccccc2)c(C(=O)OCC)c1C	none
O=C(O)COc1ccccc1C(Nc1cccnc1)c1cc(Cl)c2cccnc2c1O (configuration not stated)	Calb FLC 100 (no result: Beta apoptosis)
Clc1ccc(OCc2cn3cccnc3n2)c2ncccc12	none (no result: 697 NFkB inh, Jurkat NFkB inh, Beta apoptosis)
COc1cc(-c2nc(S(=O)(=O)c3ccc(Cl)cc3)c(N3CCOCC3)o2)cc(OC)c1OC	Calb FLC inconclusive
O=C(CCCN1C(=O)/C(=C\c2ccccc2)SC1=S)Nc1ccc(O)cc1	none
Cc1ccc2oc(-c3cccc(NC(=O)Cn4cnc5c(=O)n(C)c(=O)n(C)c54)c3)nc2c1	Calb FLC 122.4 (no result: Shn3 3UTR inh)
CCOC(=O)C1=Nc2ccccc2C1=[N+]=[N-]	Beta apoptosis 107.0
CCOc1ccc(C(Nc2cccnc2)c2cc(Cl)c3cccnc3c2O)cc1 (configuration not stated)	Calb FLC 110, Beta apoptosis 86
CCCC[C@H](CN[C@@H](CNC)[C@H](C)CC)NCCC12CCC(CC1)C2	Shn3 3UTR inh inconclusive
Cc1ccc(N(CC(=O)NCc2ccco2)C(=O)CCC(=O)Nc2ccccn2)c(C)c1	none
Cn1c(SCC(=O)N2CCc3ccccc3C2)nnc1-c1ccncc1	Calb FLC 56.9
N#C/C(=C\c1ccc[nH]1)C(=O)Nc1ccccc1[N+](=O)[O-]	none
O=C(Nc1ccccc1)c1nnsc1S(=O)c1ccc(Cl)cc1 (configuration not stated)	none
Cc1cc(-c2ccc(N=Nc3c(S(=O)(=O)O)cc4cc(S(=O)(=O)O)cc(N)c4c3O)c(C)c2)ccc1N=Nc1c(S(=O)(=O)O)cc2cc(S(=O)(=O)O)cc(N)c2c1O	Beta apoptosis 77.0 (no result: Calb FLC, Shn3 3UTR inh)
CC(C)CC(=O)NC(c1cccs1)c1ccc2cccnc2c1O (configuration not stated)	Calb FLC 107, Beta apoptosis 110, Shn3 3UTR inh 89
COc1cc(C(=O)NC(=S)NNC(=O)c2cnccn2)cc(OC)c1OC	Beta apoptosis 82, Shn3 3UTR inh 89
COc1ccc(CNC(=O)CSc2nnc(-c3ccc(NC(C)=O)cc3)n2C)cc1	none
Cc1cc(C(=O)OCC(=O)Nc2ccc(S(N)(=O)=O)cc2)c2ccccc2n1	Calb FLC 127
CCC(C)Nc1ccc(NC(C)CC)cc1 (configuration not stated)	Beta apoptosis 109, Shn3 3UTR inh 89 (no result: Calb FLC)
CNC(=O)CSc1nnc(-c2ccco2)n1-c1cccc(OC)c1	none
Cc1ccccc1CS(=O)(=O)c1ncc(Cl)c(C(=O)Nc2ccc(F)cc2)n1	Shn3 3UTR inh 94.6 (no result: 697 NFkB inh, Jurkat NFkB inh)
Cc1ccc(-n2c(C)cc(/C([O-])=C(/C(=S)Nc3ccc(F)c(Cl)c3)[n+]3ccccc3)c2C)cc1	Calb FLC 110 (no result: Beta apoptosis)
COc1cc(OC)c(OC)cc1/C=N/N(C)c1ccccc1	none
